High-throughput results (PubChem)
AmpC inh no detg: qHTS Inhibitors of AmpC Beta-Lactamase (assay without detergent) | P00811 | AmpC nitrocefin hydrolysis, absorbance 480 nm, 0.0001% Triton | Potency, µM (doses to about 57.1 µM), for inactives: at the top dose activity change, negative = inhibition, usual class: inhibitors | 330,000 tested, 0.52% active | AID 485341, 2010;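 further: plate controls were no compound for no effect and no enzyme for full effect; nearly all actives have a fitted effect of over 20% in size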
Target sequence (P00811 whole entry, looked up): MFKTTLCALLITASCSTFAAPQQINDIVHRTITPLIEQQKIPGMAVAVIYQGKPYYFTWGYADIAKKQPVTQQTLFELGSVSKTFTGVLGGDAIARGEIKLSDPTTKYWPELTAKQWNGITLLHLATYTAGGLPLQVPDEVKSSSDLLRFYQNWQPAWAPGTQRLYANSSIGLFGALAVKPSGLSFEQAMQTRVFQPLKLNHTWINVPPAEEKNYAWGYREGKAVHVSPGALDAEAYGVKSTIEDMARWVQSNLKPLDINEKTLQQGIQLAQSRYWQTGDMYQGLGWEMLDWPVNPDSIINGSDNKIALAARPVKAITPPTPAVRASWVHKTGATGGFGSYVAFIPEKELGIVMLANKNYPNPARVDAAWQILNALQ
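20 mM phosphate pH 7.0 + 0.01% (detergent screen) or 0.0001% Triton X-100; 5.3 nM AmpC reagent; cpd preinc 15 min RT; nitrocefin (800 uM stock) to start; A480 q20 s × 4 min; Activity was normalised to no-enzyme and no-compound control wells.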
AmpC inh detg: qHTS Inhibitors of AmpC Beta-Lactamase (assay with detergent). Potency, µM (highest dose often 114 µM), inactives show at the highest dose activity change, negative = inhibition, hits mostly inhibitors. 370,000 tested, 0.041% active. P00811. AmpC hydrolysis of nitrocefin, absorbance 480 nm, 0.01% Triton;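 further: 0% = no-compound wells and -100% = no-enzyme wells; nearly all actives have a fitted effect of over 25% in size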
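20 mM phosphate pH 7.0 + 0.01% (detergent screen) or 0.0001% Triton X-100; 5.3 nM AmpC reagent; cpd preinc 15 min RT; nitrocefin (800 uM stock) to start; A480 q20 s × 4 min; Activity was normalised to no-enzyme and no-compound control wells.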
VACV mCherry inh: qHTS for Stage-Specific Inhibitors of Vaccinia Orthopoxvirus: mCherry Reporter Primary qHTS | Potency, µM (highest dose often 36.5 µM), inactives show top-dose activity change, negative = inhibition, hits mostly inhibitors | Vaccinia virus mCherry reporter infection, fluorescence | 310,000 tested, 0.63% active; calls by dose curve; tested in A549 cells; further: nearly all actives have a fitted effect of over 35% in size
VACV Venus inh: qHTS for Stage-Specific Inhibitors of Vaccinia Orthopoxvirus: Venus Reporter Primary qHTS; Potency, µM (doses to about 36.5 µM), inactives show at the highest dose activity change, negative = inhibition, actives largely listed as inhibitors; 330,000 tested, 0.46% active; Vaccinia virus Venus reporter expression, fluorescence; AID 720580, 2013; calls by dose curve; tested in A549 cells; further: nearly all actives have a fitted effect of over 30% in size
Numbers without * were called inactive; i = inactive; ? = inconclusive; / = no result shown. Compounds with a hit are over-represented: about 1.1% of the library has one in this group of screens. Unless noted, the call rests on the fitted dose curve; in most records, active means well fitted curve in the direction sought with a large enough effect; inconclusive means small, poorly fitted or top-dose-only effect, or another doubt; inactive means no such curve, though single readings can be large; an effect the other way counts as inactive or inconclusive. Unless noted, on the % scale 0 is the no-effect control and ±100 the full control effect; potency means the concentration at half of the fitted maximal effect.

SMILES	AmpC inh no detg	AmpC inh detg	VACV mCherry inh	VACV Venus inh
O=C(O)c1ccc(N=N/C(=N\Nc2ccc(C(=O)O)cc2)c2ccccc2)cc1	-10%	-13%	i	-11%
CC(C)(C)c1cc(C(=O)CCN2CCOCC2)cc(C(C)(C)C)c1O	111%	-7%	11µM*	?
O=C1c2cc(Br)ccc2N(Cc2ccc(Br)cc2)S(=O)(=O)C1c1cc(Cl)c(Cl)cc1[N+](=O)[O-] (stereo not drawn)	2µM*	/	i	-11%
Cc1ccc(-n2ncc3c(SCc4ccccn4)ncnc32)c(C)c1	149%	?	5µM*	5%
C=C1C(=O)OC2C1CCC(C)C1C=CC(=O)C12C (stereo not drawn)	/	/	11µM*	?
O=C(Nc1cccc(S(=O)(=O)NCc2ccco2)c1)c1cc(-c2ccc(F)cc2)nc2ccccc12	-39%	1%	-28%	-29%
O=C(CSc1ccc(Br)c2cccc(Cl)c12)Nc1ccc(S(=O)(=O)Nc2nccs2)cc1	2.5µM*	2%	0%	-11%
OCC1OC(n2cnc3c(NO)ncnc32)C(O)C1O (stereo not drawn)	/	/	39%	7%
O=C1c2cccc3cccc(c23)C(=O)N1OS(=O)(=O)c1ccccc1	?	-3%	/	-19%
C#CCOCCOCCOCCNc1nc(N2CCN(C(=O)CCCCCCCCCCNC(=O)[C@H](CCCCN)n3cc(C)nn3)CC2)nc(N2CCN(C(=O)CCCCCCCCCCNC(=O)[C@@H]([C@H](C)CC)n3cc(CCCCCN)nn3)CC2)n1	194%	-13%	/	/
CCCN(CC1CC1)c1nc(N)c2c(N)nc(OC)cc2c1C#N	-18%	?	11µM*	?
C/C(CC(=O)Nc1ccccn1)=N\NC(=O)c1ccccc1O	-30%	4%	4µM*	-12%
Cc1cc(C(=O)N/N=C/c2cn[nH]c2-c2ccccc2)cs1	-46%	7%	-13%	-15%
COCc1cc(CN2CCCC2)c(O)c2ncccc12	64%	-4%	14µM*	?
COc1ccc(CN2CCC3(CC2)c2ccccc2[C@@H](NC(=O)c2ccsc2)[C@@H]3OC)cc1O	/	/	-16%	-10%
O=C1C=C(Nc2cccnc2)c2ccccc2C1=O	/	/	?	10µM*
COc1ccc(C(=O)N/N=C(\C)c2ccccn2)cc1OC	-10%	?	2.2µM*	?
C=CC[n+]1ccnc2ccccc21	/	/	21%	4%
Cc1ccc(C(Nc2ccccn2)c2ccc3cccnc3c2O)cc1 (stereo not drawn)	/	-8%	11µM*	?
CCOC(=S)SCC(=O)Nc1nc(C)c(C)s1	10µM*	-1%	/	/
Cc1cc(C)c(-n2c(SCCS(=O)(=O)c3ccc(F)cc3)n[nH]c2=O)c(C)c1	25%	1%	2µM*	2.8µM*
CC(Oc1ccccc1)C(=O)Nc1nc(-c2ccncc2)cs1 (stereo not drawn)	-28%	0%	/	/
O=C(NNC(=O)c1ccccc1OCc1ccccc1)c1ccccc1O	-42%	-14%	7.1µM*	?
Oc1ccccc1-c1n[nH]c(-c2ccccc2O)n1	/	/	2.8µM*	4µM*
OC1(c2ccc3c(c2)CN(Cc2nccs2)CCO3)CCN(c2ccccc2F)CC1	/	/	-12%	0%
SMILES	AmpC inh no detg	AmpC inh detg	VACV mCherry inh	VACV Venus inh
CC(=O)NC(CCS(C)(=O)=O)C(=O)Nc1ccccc1 (stereo not drawn)	5µM*	?	0%	14%
FC(F)Sc1ccc(NC(=S)NCc2ccccc2)cc1	-33%	7%	-1%	?
Cc1ccccc1/C=C1\SC(=S)N(/N=C/c2cc([N+](=O)[O-])ccc2O)C1=O	28µM*	1%	-17%	-19%
CCN(CC)c1nc(OCCNC(=O)Nc2ccccc2)nc(N(CC)CC)n1	-2%	-3%	/	11µM*
COc1ccc(C(NC(C)=O)c2cc(Cl)c3cccnc3c2O)cc1OC (stereo not drawn)	-31%	-1%	?	?
Cc1cccc(CNC(=O)c2cnn(-c3nccc(-c4ccccc4F)n3)c2C)n1	/	/	-10%	-1%
CCOC(=O)Cn1c(=O)oc2cc(S(=O)(=O)NCCc3ccc(C)cc3)ccc21	10µM*	?	-15%	0%
COc1ccc(-c2cn3c(C)c(C(=O)N4CCCc5ccccc54)sc3n2)cc1	/	/	10µM*	?
COCCNc1nc(NCc2ccc(NC(C)=O)cc2)c2sc(-c3ccccc3)cc2n1	/	/	?	11µM*
COc1ccccc1NC(=O)c1cc(-c2ccc(OC)c(OC)c2)nc2ccccc12	-7%	-5%	i	7%
CN1CCN(c2ccc(Cl)cc2NC(=O)c2ccc(S(=O)(=O)N(C)C)cc2)CC1	22%	1%	i	-17%
O=C(Nc1cccc(NC(=O)c2ccccc2Cl)c1)c1ccc([N+](=O)[O-])o1	-41%	-4%	7.9µM*	?
Cc1cc(C)c(-n2c(SCc3nc4ccccc4s3)n[nH]c2=O)c(C)c1	1%	15%	-27%	-27%
CCC(=O)Nc1ccc(Cl)c(NC(=O)c2cccnc2)c1	-17%	-14%	i	-10%
COCc1cc(=O)n2[nH]c(C)c(-c3ccc(Cl)cc3)c2n1	/	/	10µM*	?
CC(C)C(=O)NC(c1ccc(N(C)C)cc1)c1ccc2cccnc2c1O (stereo not drawn)	/	/	4µM*	?
CC(=O)Nc1ccc(S(=O)(=O)N2CCN(CCC#N)CC2)cc1	45µM*	?	-2%	-2%
Cc1nc(CS(=O)(=O)c2ccc(Cl)cc2)cc(Sc2ccc(Cl)cc2)n1	4µM*	10%	/	?
COc1ccc(S(=O)(=O)N2CCCC2CNC(=O)C(=O)NCc2ccccc2Cl)cc1 (stereo not drawn)	28µM*	-18%	?	-18%
CC(C)(C)OC(=O)NCCc1nnc(S(=O)(=O)Cc2ccc(Cl)cc2Cl)o1	0.32µM*	?	?	?
COc1ccc(OC)c(-c2ccnc(-n3ncc(C(=O)N(C)CCc4ccccn4)c3C)n2)c1	/	/	-15%	-4%
CCCC(=O)NC(c1cccc([N+](=O)[O-])c1)c1ccc2cccnc2c1O (stereo not drawn)	/	/	4µM*	?
O=C(NCC1CCC2(CCN(Cc3cccn3-c3ccc(Cl)cn3)CC2)O1)c1ccccc1 (stereo not drawn)	/	/	-9%	-1%
C=C(C)COc1ccc(-c2[nH]ncc2-c2ccc(OC)cc2)c(O)c1	-54%	-3%	/	/
C[C@@H]1CN(Cc2ccc3c(c2)CN(Cc2cccn2-c2cccnc2)CCO3)C[C@H](C)O1	/	/	-19%	-14%
SMILES	AmpC inh no detg	AmpC inh detg	VACV mCherry inh	VACV Venus inh
Cc1cccc(NC(=O)[C@H](Cc2c[nH]c3ccccc23)NC(=O)[C@@H]2Cc3ccccc3CN2)c1	-20%	?	11µM*	33%
Cc1c(N)nc([C@H](CC(N)=O)NC[C@H](N)C(N)=O)nc1C(=O)N[C@H](C(=O)N[C@H](C)[C@@H](O)[C@H](C)C(=O)N[C@H](C(=O)NCCc1nc(-c2nc(C(=O)NCCCCN=C(N)N)cs2)cs1)[C@@H](C)O)[C@@H](O[C@@H]1O[C@@H](CO)[C@@H](O)[C@H](O)[C@@H]1O[C@H]1O[C@H](CO)[C@@H](O)[C@H](OC(N)=O)[C@@H]1O)c1cnc[nH]1	/	/	i	-27%
O=C(Nc1ccc(N2CCCC2)c(Cl)c1)c1ccc([N+](=O)[O-])o1	-7%	5%	16µM*	14µM*
CC(C)(C)OC(=O)NCCCCCNC(=O)c1[nH]cnc1C(=O)Nc1ccc(Cl)cc1	126%	2%	11µM*	?
COc1cccc(CN2CCOc3ccc(CN4C[C@@H](C)O[C@@H](C)C4)cc3C2)c1OC	/	/	i	-13%
CCC1CN(CCNC(=O)c2cscn2)Cc2cc(OC)ccc2O1 (stereo not drawn)	/	/	-9%	-4%
CC1CN(S(=O)(=O)c2ccc(C(=O)Nc3nnc(-c4ccc5c(c4)CCCC5)o3)cc2)CC(C)O1 (stereo not drawn)	-21%	-9%	8.9µM*	?
CC1=CC(C)CC(C)OC(=O)CC(c2ccc(O)cc2)NC(=O)C(Cc2c(Br)[nH]c3ccccc23)N(C)C(=O)C(C)NC(=O)C(C)C1 (stereo not drawn)	/	/	32µM*	35µM*
Cc1ccc(C(=O)NNC(=O)CCCN2C(=O)/C(=C/c3ccccc3Cl)SC2=S)cc1	32µM*	1%	i	-4%
O=C(NCCc1ccccc1)C1CCN(S(=O)(=O)N2CCC3(CC2)OCCO3)CC1	0.56µM*	-1%	-7%	-3%
